Holding throughout (assay): PBM; 200 nM protein, PBS
Settings in all cases: dsDNA, one strand shown

For assay [1], the target named is HOXB9 (Homo sapiens, UniProt P17482 171-250, T197M).
In assay [2] the target is T1, PAX4 (Homo sapiens, UniProt O43316 9-242, R200K).
T1 sequence: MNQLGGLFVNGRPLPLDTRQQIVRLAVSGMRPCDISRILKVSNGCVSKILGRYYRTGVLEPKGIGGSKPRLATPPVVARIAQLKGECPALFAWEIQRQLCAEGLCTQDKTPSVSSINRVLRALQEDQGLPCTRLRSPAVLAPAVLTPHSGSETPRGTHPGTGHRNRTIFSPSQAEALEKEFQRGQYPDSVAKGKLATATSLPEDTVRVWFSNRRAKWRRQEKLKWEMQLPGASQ

Assay [3] deals with T2, PAX4 (Homo sapiens, UniProt O43316 9-242).
T2 sequence: T1 sequence with K192R

The target of assay [4] is HOXA2 (Homo sapiens, UniProt O43364 129-215, R185T).
The target of assay [5] is HOXB9 (Homo sapiens, UniProt P17482 171-250).
Assay [6] has as its target ALX3 (Homo sapiens, UniProt O95076 139-225, N203Q).
The target in assay [7] is T3, PAX4 (Homo sapiens, UniProt O43316 9-242, R200Q).
T3 sequence: T1 sequence with K192Q

In assay [8] the target is HOXA2 (Homo sapiens, UniProt O43364 129-215, R185K).
Assay [9] has as its target T4, PAX4 (Homo sapiens, UniProt O43316 9-242, F177V).
T4 sequence: T1 sequence with F169V, K192R

For assay [10], the target named is ALX3 (Homo sapiens, UniProt O95076 139-225).
Assay [11] has as its target T5, PAX4 (Homo sapiens, UniProt O43316 9-242, F177Y).
T5 sequence: T1 sequence with F169Y, K192R

Assay [12] concerns the target ALX3 (Homo sapiens, UniProt O95076 139-225, L168Q).
The target in assay [13] is HOXB9 (Homo sapiens, UniProt P17482 171-250, R186Q).
Assay [14] deals with ALX3 (Homo sapiens, UniProt O95076 139-225, L168V).
In assay [15] the target is T6, PAX4 (Homo sapiens, UniProt O43316 9-242, R227W).
T6 sequence: T1 sequence with K192R, R219W

For assay [16], the target named is HOXA2 (Homo sapiens, UniProt O43364 129-215, Y150S).
Assay [17] addresses ALX3 (Homo sapiens, UniProt O95076 139-225, N203S).
In assay [18] the target is HOXA2 (Homo sapiens, UniProt O43364 129-215).
Assay [19] has as its target HOXC10 (Homo sapiens, UniProt Q9NYD6 254-340).
Assay [20] deals with HOXC10 (Homo sapiens, UniProt Q9NYD6 254-340, K271E).
Assay [21] deals with VAX1 (Homo sapiens, UniProt Q5SQQ9 86-172).
Assay [22] has as its target VAX1 (Homo sapiens, UniProt Q5SQQ9 86-172, T142I).
Assay [23] has as its target VAX1 (Homo sapiens, UniProt Q5SQQ9 86-172, K157R).
Assay [24] has as its target PRRX1 (Homo sapiens, UniProt P54821 80-166, F113S).
For assay [25], the target named is HOXB6 (Homo sapiens, UniProt P17509 132-218, K202E).
Assay [26] deals with HOXC9 (Homo sapiens, UniProt P31274 178-260, K195R).
Assay [27] concerns the target HOXC9 (Homo sapiens, UniProt P31274 178-260).
For assay [28], the target named is HOXD13 (Homo sapiens, UniProt P35453 263-343, T313R).
Assay [29] addresses HOXC9 (Homo sapiens, UniProt P31274 178-260, R193K).
In assay [30] the target is HOXD13 (Homo sapiens, UniProt P35453 263-343).
In assay [31] the target is HOXD13 (Homo sapiens, UniProt P35453 263-343, T313A).
Assay [32] deals with HOXC9 (Homo sapiens, UniProt P31274 178-260, R222W).
For assay [33], the target named is NKX3-2 (Homo sapiens, UniProt P78367 192-278, P234S).
Assay [34] concerns the target NKX3-2 (Homo sapiens, UniProt P78367 192-278).
Assay [35] has as its target ALX4 (Homo sapiens, UniProt Q9H161 200-286).
For assay [36], the target named is ALX4 (Homo sapiens, UniProt Q9H161 200-286, Q225E).
Assay [37] deals with MSX2 (Homo sapiens, UniProt P35548 130-214, R199I).
Assay [38] concerns the target MSX2 (Homo sapiens, UniProt P35548 130-214).
Assay [39] has as its target MSX2 (Homo sapiens, UniProt P35548 130-214, F161Y).

Where a chain is given by its changes, count along the chain named.

HOXB9 (Homo sapiens, UniProt P17482 171-250), sequence (P17482 171-250): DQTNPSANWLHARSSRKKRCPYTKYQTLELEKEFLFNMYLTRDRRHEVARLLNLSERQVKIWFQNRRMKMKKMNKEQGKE
HOXC10 (Homo sapiens, UniProt Q9NYD6 254-340, K271E), sequence (Q9NYD6 254-340 K271E): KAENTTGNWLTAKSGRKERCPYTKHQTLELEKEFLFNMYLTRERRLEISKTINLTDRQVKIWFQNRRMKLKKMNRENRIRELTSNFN
HOXB9 (Homo sapiens, UniProt P17482 171-250, T197M), sequence (P17482 171-250 T197M): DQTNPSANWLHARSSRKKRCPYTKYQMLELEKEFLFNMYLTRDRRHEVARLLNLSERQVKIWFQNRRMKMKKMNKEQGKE
HOXB9 (Homo sapiens, UniProt P17482 171-250, R186Q), sequence (P17482 171-250 R186Q): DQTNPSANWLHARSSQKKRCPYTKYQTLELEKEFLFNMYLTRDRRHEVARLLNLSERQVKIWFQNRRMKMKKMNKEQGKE
HOXC10 (Homo sapiens, UniProt Q9NYD6 254-340), sequence (Q9NYD6 254-340): as the sequence (Q9NYD6 254-340 K271E) above, with E18K counted along it
HOXC9 (Homo sapiens, UniProt P31274 178-260, K195R), sequence (P31274 178-260 K195R): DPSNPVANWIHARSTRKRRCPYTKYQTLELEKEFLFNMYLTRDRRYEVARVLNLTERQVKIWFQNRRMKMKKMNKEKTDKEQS
ALX4 (Homo sapiens, UniProt Q9H161 200-286), sequence (Q9H161 200-286): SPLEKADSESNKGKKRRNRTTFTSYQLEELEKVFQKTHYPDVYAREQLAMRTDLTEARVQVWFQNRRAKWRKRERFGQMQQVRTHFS
ALX4 (Homo sapiens, UniProt Q9H161 200-286, Q225E), sequence (Q9H161 200-286 Q225E): as the sequence (Q9H161 200-286) above, with Q26E counted along it
HOXC9 (Homo sapiens, UniProt P31274 178-260, R222W), sequence (P31274 178-260 R222W): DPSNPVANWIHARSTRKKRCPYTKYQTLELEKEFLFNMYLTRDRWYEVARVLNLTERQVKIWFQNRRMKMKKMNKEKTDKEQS
HOXC9 (Homo sapiens, UniProt P31274 178-260, R193K), sequence (P31274 178-260 R193K): as the sequence (P31274 178-260 R222W) above, with R16K, W45R counted along it
HOXD13 (Homo sapiens, UniProt P35453 263-343, T313R), sequence (P35453 263-343 T313R): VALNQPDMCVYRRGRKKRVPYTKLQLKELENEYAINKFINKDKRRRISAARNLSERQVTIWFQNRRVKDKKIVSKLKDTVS
HOXD13 (Homo sapiens, UniProt P35453 263-343), sequence (P35453 263-343): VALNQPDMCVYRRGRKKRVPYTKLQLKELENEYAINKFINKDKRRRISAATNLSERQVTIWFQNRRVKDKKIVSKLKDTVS
HOXD13 (Homo sapiens, UniProt P35453 263-343, T313A), sequence (P35453 263-343 T313A): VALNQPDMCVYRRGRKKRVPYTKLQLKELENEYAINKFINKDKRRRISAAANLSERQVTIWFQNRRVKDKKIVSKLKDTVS
HOXC9 (Homo sapiens, UniProt P31274 178-260), sequence (P31274 178-260): as the sequence (P31274 178-260 R222W) above, with W45R counted along it
VAX1 (Homo sapiens, UniProt Q5SQQ9 86-172), sequence (Q5SQQ9 86-172): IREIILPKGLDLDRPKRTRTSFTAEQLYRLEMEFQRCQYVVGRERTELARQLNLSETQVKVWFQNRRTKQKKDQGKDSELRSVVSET
HOXA2 (Homo sapiens, UniProt O43364 129-215, R185K), sequence (O43364 129-215 R185K): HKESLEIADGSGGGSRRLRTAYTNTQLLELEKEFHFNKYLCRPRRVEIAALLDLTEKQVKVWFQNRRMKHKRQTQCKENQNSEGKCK
HOXA2 (Homo sapiens, UniProt O43364 129-215, Y150S), sequence (O43364 129-215 Y150S): as the sequence (O43364 129-215 R185K) above, with Y22S, K57R counted along it
MSX2 (Homo sapiens, UniProt P35548 130-214, F161Y), sequence (P35548 130-214 F161Y): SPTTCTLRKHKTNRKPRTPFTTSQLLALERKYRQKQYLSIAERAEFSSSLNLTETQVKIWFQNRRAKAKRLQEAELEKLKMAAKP
ALX3 (Homo sapiens, UniProt O95076 139-225, N203Q), sequence (O95076 139-225 N203Q): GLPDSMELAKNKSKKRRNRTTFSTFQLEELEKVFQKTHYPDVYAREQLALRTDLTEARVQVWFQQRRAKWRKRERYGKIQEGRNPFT
VAX1 (Homo sapiens, UniProt Q5SQQ9 86-172, T142I), sequence (Q5SQQ9 86-172 T142I): as the sequence (Q5SQQ9 86-172) above, with T57I counted along it
ALX3 (Homo sapiens, UniProt O95076 139-225), sequence (O95076 139-225): as the sequence (O95076 139-225 N203Q) above, with Q65N counted along it
HOXA2 (Homo sapiens, UniProt O43364 129-215), sequence (O43364 129-215): as the sequence (O43364 129-215 R185K) above, with K57R counted along it
ALX3 (Homo sapiens, UniProt O95076 139-225, L168Q), sequence (O95076 139-225 L168Q): as the sequence (O95076 139-225 N203Q) above, with L30Q, Q65N counted along it
MSX2 (Homo sapiens, UniProt P35548 130-214, R199I), sequence (P35548 130-214 R199I): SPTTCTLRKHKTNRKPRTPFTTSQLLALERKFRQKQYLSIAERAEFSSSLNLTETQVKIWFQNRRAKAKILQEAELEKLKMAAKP
HOXB6, sequence (P17509 132-218 K202E): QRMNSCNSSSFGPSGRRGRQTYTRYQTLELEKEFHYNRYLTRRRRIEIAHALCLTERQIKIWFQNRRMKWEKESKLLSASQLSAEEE
VAX1 (Homo sapiens, UniProt Q5SQQ9 86-172, K157R), sequence (Q5SQQ9 86-172 K157R): as the sequence (Q5SQQ9 86-172) above, with K72R counted along it
ALX3 (Homo sapiens, UniProt O95076 139-225, N203S), sequence (O95076 139-225 N203S): as the sequence (O95076 139-225 N203Q) above, with Q65S counted along it
NKX3-2 (Homo sapiens, UniProt P78367 192-278, P234S), sequence (P78367 192-278 P234S): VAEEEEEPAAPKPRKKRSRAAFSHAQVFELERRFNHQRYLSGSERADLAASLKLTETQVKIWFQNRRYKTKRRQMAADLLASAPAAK
PRRX1, sequence (P54821 80-166 F113S): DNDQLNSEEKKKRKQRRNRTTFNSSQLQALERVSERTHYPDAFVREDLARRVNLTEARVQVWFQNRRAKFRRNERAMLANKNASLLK
ALX3 (Homo sapiens, UniProt O95076 139-225, L168V), sequence (O95076 139-225 L168V): as the sequence (O95076 139-225 N203Q) above, with L30V, Q65N counted along it
MSX2 (Homo sapiens, UniProt P35548 130-214), sequence (P35548 130-214): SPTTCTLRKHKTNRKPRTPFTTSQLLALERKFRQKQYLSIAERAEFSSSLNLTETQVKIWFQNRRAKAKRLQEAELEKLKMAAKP
NKX3-2 (Homo sapiens, UniProt P78367 192-278), sequence (P78367 192-278): as the sequence (P78367 192-278 P234S) above, with S43P counted along it
HOXA2 (Homo sapiens, UniProt O43364 129-215, R185T), sequence (O43364 129-215 R185T): as the sequence (O43364 129-215 R185K) above, with K57T counted along it

For AGGCCCCC, the binding signal in assay [1] is 8.34 upbm affinity estimate (log intensity, higher = more binding, comparable within an allelic series); in assay [2], 9.04 upbm affinity estimate (log intensity, higher = more binding, comparable within an allelic series); in [3], 9.05 upbm affinity estimate (log intensity, higher = more binding, comparable within an allelic series); in assay [4], 7.07 upbm affinity estimate (log intensity, higher = more binding, comparable within an allelic series); in [5], 8.29 upbm affinity estimate (log intensity, higher = more binding, comparable within an allelic series); in [6], 7.63 upbm affinity estimate (log intensity, higher = more binding, comparable within an allelic series). Besides, the binding signal was 9.09 upbm affinity estimate (log intensity, higher = more binding, comparable within an allelic series) in assay [7]; 9.91 upbm affinity estimate (log intensity, higher = more binding, comparable within an allelic series) in assay [8]; 8.99 upbm affinity estimate (log intensity, higher = more binding, comparable within an allelic series) in assay [9]; 7.61 upbm affinity estimate (log intensity, higher = more binding, comparable within an allelic series) in assay [10]; 8.97 upbm affinity estimate (log intensity, higher = more binding, comparable within an allelic series) in assay [11]; 7.47 upbm affinity estimate (log intensity, higher = more binding, comparable within an allelic series) in assay [12]. Further, the binding signal in [13] is 8.32 upbm affinity estimate (log intensity, higher = more binding, comparable within an allelic series); in assay [14], 7.5 upbm affinity estimate (log intensity, higher = more binding, comparable within an allelic series); in assay [15], 9.06 upbm affinity estimate (log intensity, higher = more binding, comparable within an allelic series); in [16], 10.2 upbm affinity estimate (log intensity, higher = more binding, comparable within an allelic series); in [17] it was 7.61 upbm affinity estimate (log intensity, higher = more binding, comparable within an allelic series); in [18], 7.21 upbm affinity estimate (log intensity, higher = more binding, comparable within an allelic series).

CTGCTCCC: the binding signal in [1] was 8.68 upbm affinity estimate (log intensity, higher = more binding, comparable within an allelic series); in [19], 10.1 upbm affinity estimate (log intensity, higher = more binding, comparable within an allelic series); in assay [5], 8.67 upbm affinity estimate (log intensity, higher = more binding, comparable within an allelic series); in assay [20] it was 10.1 upbm affinity estimate (log intensity, higher = more binding, comparable within an allelic series); in [21], 7.16 upbm affinity estimate (log intensity, higher = more binding, comparable within an allelic series); in [13], 8.65 upbm affinity estimate (log intensity, higher = more binding, comparable within an allelic series). Besides, the binding signal is 7.2 upbm affinity estimate (log intensity, higher = more binding, comparable within an allelic series) in [22] and 7.01 upbm affinity estimate (log intensity, higher = more binding, comparable within an allelic series) in assay [23].

In the case of AATTATAT, the binding signal was 9.99 upbm affinity estimate (log intensity, higher = more binding, comparable within an allelic series) in [1]; 11.1 upbm affinity estimate (log intensity, higher = more binding, comparable within an allelic series) in assay [24]; 9.99 upbm affinity estimate (log intensity, higher = more binding, comparable within an allelic series) in assay [25].

As to GAGTCTCC, the binding signal was 8.54 upbm affinity estimate (log intensity, higher = more binding, comparable within an allelic series) in [1]; 10 upbm affinity estimate (log intensity, higher = more binding, comparable within an allelic series) in assay [19]; 8.49 upbm affinity estimate (log intensity, higher = more binding, comparable within an allelic series) in [5]; 9.99 upbm affinity estimate (log intensity, higher = more binding, comparable within an allelic series) in assay [20]; 8.45 upbm affinity estimate (log intensity, higher = more binding, comparable within an allelic series) in assay [13].

Regarding CCATAAAC, the binding signal is 9.33 upbm affinity estimate (log intensity, higher = more binding, comparable within an allelic series) in [1]; 12.4 upbm affinity estimate (log intensity, higher = more binding, comparable within an allelic series) in [26]; 11.8 upbm affinity estimate (log intensity, higher = more binding, comparable within an allelic series) in assay [5]; 12.6 upbm affinity estimate (log intensity, higher = more binding, comparable within an allelic series) in assay [27]; 10.8 upbm affinity estimate (log intensity, higher = more binding, comparable within an allelic series) in assay [28]; 12.5 upbm affinity estimate (log intensity, higher = more binding, comparable within an allelic series) in [29]. The binding signal in assay [30] was 12.1 upbm affinity estimate (log intensity, higher = more binding, comparable within an allelic series); in assay [20], 11.3 upbm affinity estimate (log intensity, higher = more binding, comparable within an allelic series); in [31], 11.8 upbm affinity estimate (log intensity, higher = more binding, comparable within an allelic series); in [13], 11.5 upbm affinity estimate (log intensity, higher = more binding, comparable within an allelic series); in assay [32], 10.8 upbm affinity estimate (log intensity, higher = more binding, comparable within an allelic series).

On to GGCAGACC, for which the binding signal in assay [1] is 8.55 upbm affinity estimate (log intensity, higher = more binding, comparable within an allelic series); in assay [19], 10.1 upbm affinity estimate (log intensity, higher = more binding, comparable within an allelic series); in assay [5], 8.57 upbm affinity estimate (log intensity, higher = more binding, comparable within an allelic series); in assay [20] it was 10.1 upbm affinity estimate (log intensity, higher = more binding, comparable within an allelic series); in assay [13], 8.65 upbm affinity estimate (log intensity, higher = more binding, comparable within an allelic series); in assay [33], 10.4 upbm affinity estimate (log intensity, higher = more binding, comparable within an allelic series). In [34], the binding signal is 10.3 upbm affinity estimate (log intensity, higher = more binding, comparable within an allelic series).

As for TCCCGGGA, the binding signal in assay [1] was 8.9 upbm affinity estimate (log intensity, higher = more binding, comparable within an allelic series); in [35], 8.7 upbm affinity estimate (log intensity, higher = more binding, comparable within an allelic series); in assay [36], 8.23 upbm affinity estimate (log intensity, higher = more binding, comparable within an allelic series); in assay [5], 8.93 upbm affinity estimate (log intensity, higher = more binding, comparable within an allelic series); in assay [13], 8.89 upbm affinity estimate (log intensity, higher = more binding, comparable within an allelic series).

As to GGAGCCAC, the binding signal was 8.39 upbm affinity estimate (log intensity, higher = more binding, comparable within an allelic series) in assay [1]; 8.24 upbm affinity estimate (log intensity, higher = more binding, comparable within an allelic series) in assay [35]; 8.19 upbm affinity estimate (log intensity, higher = more binding, comparable within an allelic series) in [36]; 8.65 upbm affinity estimate (log intensity, higher = more binding, comparable within an allelic series) in assay [5]; 8.65 upbm affinity estimate (log intensity, higher = more binding, comparable within an allelic series) in assay [13].

Regarding CCCGATGC, the binding signal in assay [1] was 8.47 upbm affinity estimate (log intensity, higher = more binding, comparable within an allelic series); in [26], 9.5 upbm affinity estimate (log intensity, higher = more binding, comparable within an allelic series); in assay [5] it was 8.13 upbm affinity estimate (log intensity, higher = more binding, comparable within an allelic series); in assay [27], 9.57 upbm affinity estimate (log intensity, higher = more binding, comparable within an allelic series); in assay [28] it was 9.52 upbm affinity estimate (log intensity, higher = more binding, comparable within an allelic series); in assay [29], 9.49 upbm affinity estimate (log intensity, higher = more binding, comparable within an allelic series). In addition, the binding signal in [30] was 9.47 upbm affinity estimate (log intensity, higher = more binding, comparable within an allelic series); in [31] it was 9.71 upbm affinity estimate (log intensity, higher = more binding, comparable within an allelic series); in assay [13], 8.19 upbm affinity estimate (log intensity, higher = more binding, comparable within an allelic series); in assay [32] it was 9.68 upbm affinity estimate (log intensity, higher = more binding, comparable within an allelic series).

In the case of AGCCGCAG, the binding signal is 8.34 upbm affinity estimate (log intensity, higher = more binding, comparable within an allelic series) in assay [1]; 9.2 upbm affinity estimate (log intensity, higher = more binding, comparable within an allelic series) in assay [2]; 9.21 upbm affinity estimate (log intensity, higher = more binding, comparable within an allelic series) in [3]; 8.11 upbm affinity estimate (log intensity, higher = more binding, comparable within an allelic series) in [5]; 9.46 upbm affinity estimate (log intensity, higher = more binding, comparable within an allelic series) in [37]; 9.21 upbm affinity estimate (log intensity, higher = more binding, comparable within an allelic series) in [7]. In addition, the binding signal in assay [9] is 9.11 upbm affinity estimate (log intensity, higher = more binding, comparable within an allelic series); in [38], 9.43 upbm affinity estimate (log intensity, higher = more binding, comparable within an allelic series); in assay [11], 9.12 upbm affinity estimate (log intensity, higher = more binding, comparable within an allelic series); in assay [13] it was 8.24 upbm affinity estimate (log intensity, higher = more binding, comparable within an allelic series); in [39] it was 9.5 upbm affinity estimate (log intensity, higher = more binding, comparable within an allelic series); in [15], 9.18 upbm affinity estimate (log intensity, higher = more binding, comparable within an allelic series).

The record behind these values is publication PMC11006913.
